This passage reports composite z-score and z-score results from PubChem BioAssay.

For experiment [1], the system named is PRMT1 (protein arginine N-methyltransferase 1). Description: PRMT1 binders on small-molecule microarrays, primary screen, biochemical, small-molecule microarray, 635 nm fluorescence (AID 1088).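 Also: binding of Prmt1 protein to compounds spotted on small-molecule microarray slides.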 To be noted: small-molecule microarray binding, higher = more signal.
Experiment [2] is described as follows: yeast growth modulation, basal conditions, primary screen, YJM789 clinical isolate, OD600, 24 h (AID 1089).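 Also: growth of clinical yeast isolate S. cerevisiae YJM 789 seeded 1000 cells per well; test concentration not given here.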 Conditions: S. cerevisiae YJM789 growth, higher = more signal, called active from +8 up or from −8 down.
Experiment [3] is described as follows: fission yeast growth modulation, primary screen, strain 972, OD600, 24 h, no modulator (AID 1090).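 Also: basal condition with compound alone and no growth modifier present; test concentration not given here.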 To be noted: S. pombe 972 growth, higher = more signal, called active from +8 up or from −8 down.
Experiment [4] is described as follows: S. cerevisiae growth modulation with rapamycin, primary screen, strain BY4716, OD600, 96 h (AID 1091). Also: test concentration not given here. Conditions: higher = more signal, called active from +8 up or from −8 down.
The target in experiment [5] is Torsin-1A-interacting protein 2 (Homo sapiens) (UniProt Q8NFQ8). Put plainly: LULL1 binders on small-molecule microarray, primary screen, cell lysate, human LULL1 lysate, 635/667 nm fluorescence (AID 1092).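 Also: probe is lysate of COS7 cells overexpressing human LULL1; score merges per-feature 667 nm fluorescence with signal-to-noise.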 Conditions: hLULL1 lysate binding, 635 nm fluorescence, higher = more signal.
Torsin-1A-interacting protein 2 (Homo sapiens), sequence (Q8NFQ8 whole entry, looked up): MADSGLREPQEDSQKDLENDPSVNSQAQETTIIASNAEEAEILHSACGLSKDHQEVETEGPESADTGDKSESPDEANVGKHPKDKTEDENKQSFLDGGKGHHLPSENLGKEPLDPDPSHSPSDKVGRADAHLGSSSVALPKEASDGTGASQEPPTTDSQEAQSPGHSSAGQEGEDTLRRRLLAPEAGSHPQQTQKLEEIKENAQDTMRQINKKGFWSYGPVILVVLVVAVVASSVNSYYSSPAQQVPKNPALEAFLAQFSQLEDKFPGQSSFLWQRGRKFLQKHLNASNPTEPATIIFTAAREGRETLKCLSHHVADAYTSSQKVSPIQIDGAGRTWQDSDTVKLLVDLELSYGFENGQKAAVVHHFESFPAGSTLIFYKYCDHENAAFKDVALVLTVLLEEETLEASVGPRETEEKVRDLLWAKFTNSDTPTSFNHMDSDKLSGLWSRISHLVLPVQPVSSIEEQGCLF
Experiment [6] is described as follows: E. coli growth modulation, two-sided OD650, primary screen, E. coli filamentation project, strain DRC41, 24 h (AID 1093).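 Also: MC1000 strain lacking acrAB efflux and sulA so SOS filamentation is blocked; test concentration not given here.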 To be noted: OD650, 24 h, higher = more signal, called active from +8 up or from −8 down.
Experiment [7] in a line: small-molecule microarray binders of probe aLefty2, primary screen, biochemical, biotinylated probe, 635/667 nm fluorescence (AID 1094).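 Also: score merges spot fluorescence near 667 nm with spot signal-to-noise ratio.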 Conditions: higher = more signal.
Experiment [8] has as its system Noggin (protein binding on small-molecule microarray). Description: Noggin binders on small-molecule microarray, primary screen, biochemical, 635/667 nm fluorescence (AID 1095).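 Also: score merges 667 nm feature fluorescence with signal to noise over triplicate slides.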 To be noted: 635 nm fluorescence, higher = more signal.
Experiment [9] deals with Neurogenic locus notch homolog protein 3 (Homo sapiens) (UniProt Q9UM47). Put plainly: NOTCH3 binders on small-molecule microarray, primary screen, biochemical, 635/667 nm fluorescence (AID 1096). Conditions: NOTCH3 binding, 635 nm fluorescence, higher = more signal.
Neurogenic locus notch homolog protein 3 (Homo sapiens), sequence (Q9UM47 whole entry, looked up): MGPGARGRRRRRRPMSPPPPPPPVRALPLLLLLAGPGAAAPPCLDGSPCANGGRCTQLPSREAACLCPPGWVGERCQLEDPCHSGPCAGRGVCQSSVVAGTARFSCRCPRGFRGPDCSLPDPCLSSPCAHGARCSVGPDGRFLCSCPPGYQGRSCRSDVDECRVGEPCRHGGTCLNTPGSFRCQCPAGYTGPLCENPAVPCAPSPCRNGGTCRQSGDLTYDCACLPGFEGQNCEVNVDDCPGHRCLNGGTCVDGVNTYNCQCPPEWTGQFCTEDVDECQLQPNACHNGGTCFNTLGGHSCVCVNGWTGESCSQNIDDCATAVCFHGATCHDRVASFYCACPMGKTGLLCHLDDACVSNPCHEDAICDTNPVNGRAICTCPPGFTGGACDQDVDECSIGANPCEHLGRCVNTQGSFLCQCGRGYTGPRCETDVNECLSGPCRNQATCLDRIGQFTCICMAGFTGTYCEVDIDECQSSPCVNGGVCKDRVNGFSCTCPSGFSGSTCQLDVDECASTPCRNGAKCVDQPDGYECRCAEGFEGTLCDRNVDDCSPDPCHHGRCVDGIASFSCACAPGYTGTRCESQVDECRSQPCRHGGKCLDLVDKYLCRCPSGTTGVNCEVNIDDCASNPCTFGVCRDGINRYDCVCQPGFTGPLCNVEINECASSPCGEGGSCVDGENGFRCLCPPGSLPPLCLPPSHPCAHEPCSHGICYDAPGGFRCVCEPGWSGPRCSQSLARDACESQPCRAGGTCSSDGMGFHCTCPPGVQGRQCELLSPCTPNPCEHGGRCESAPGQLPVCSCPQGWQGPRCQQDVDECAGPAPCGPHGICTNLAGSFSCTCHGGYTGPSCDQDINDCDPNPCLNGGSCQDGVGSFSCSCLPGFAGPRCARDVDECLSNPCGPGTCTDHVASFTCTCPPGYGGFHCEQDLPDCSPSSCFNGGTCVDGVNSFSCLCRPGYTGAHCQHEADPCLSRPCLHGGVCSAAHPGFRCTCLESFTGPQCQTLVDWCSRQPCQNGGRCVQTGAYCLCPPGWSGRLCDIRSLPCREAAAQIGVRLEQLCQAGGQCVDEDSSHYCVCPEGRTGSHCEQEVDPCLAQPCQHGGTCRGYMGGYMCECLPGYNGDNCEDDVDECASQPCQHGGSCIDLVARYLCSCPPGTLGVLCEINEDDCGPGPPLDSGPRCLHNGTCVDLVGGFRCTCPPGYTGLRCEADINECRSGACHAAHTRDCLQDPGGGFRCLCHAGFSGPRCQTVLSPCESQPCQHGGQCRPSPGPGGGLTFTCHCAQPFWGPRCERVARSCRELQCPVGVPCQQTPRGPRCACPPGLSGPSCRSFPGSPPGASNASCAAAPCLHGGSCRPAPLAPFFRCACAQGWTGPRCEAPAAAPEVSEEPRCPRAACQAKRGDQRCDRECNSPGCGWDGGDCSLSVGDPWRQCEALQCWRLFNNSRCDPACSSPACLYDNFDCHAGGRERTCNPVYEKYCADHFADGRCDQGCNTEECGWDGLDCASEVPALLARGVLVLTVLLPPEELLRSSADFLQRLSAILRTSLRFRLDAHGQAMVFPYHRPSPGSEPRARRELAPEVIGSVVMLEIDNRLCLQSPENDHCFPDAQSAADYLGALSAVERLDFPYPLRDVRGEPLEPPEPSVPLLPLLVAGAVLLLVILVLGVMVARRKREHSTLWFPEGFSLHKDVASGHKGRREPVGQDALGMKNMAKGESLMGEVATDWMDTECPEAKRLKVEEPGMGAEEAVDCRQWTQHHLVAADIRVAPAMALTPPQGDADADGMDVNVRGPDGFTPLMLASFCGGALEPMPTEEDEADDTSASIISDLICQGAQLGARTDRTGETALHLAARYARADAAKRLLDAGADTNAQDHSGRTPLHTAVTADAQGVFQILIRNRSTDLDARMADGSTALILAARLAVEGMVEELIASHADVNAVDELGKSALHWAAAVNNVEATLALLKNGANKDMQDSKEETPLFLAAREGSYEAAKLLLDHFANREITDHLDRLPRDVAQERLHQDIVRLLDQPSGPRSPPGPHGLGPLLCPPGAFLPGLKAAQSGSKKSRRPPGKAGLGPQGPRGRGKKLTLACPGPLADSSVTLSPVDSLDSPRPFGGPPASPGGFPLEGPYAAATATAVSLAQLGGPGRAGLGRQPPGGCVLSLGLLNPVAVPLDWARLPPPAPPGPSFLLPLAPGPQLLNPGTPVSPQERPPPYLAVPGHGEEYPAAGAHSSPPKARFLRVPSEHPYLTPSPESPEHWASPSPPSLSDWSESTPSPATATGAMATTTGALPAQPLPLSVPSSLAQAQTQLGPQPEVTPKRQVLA
Experiment [10] can be described thus: small-molecule microarray binders of probe aEGFR, primary screen, biochemical, biotinylated probe, 635/667 nm fluorescence (AID 1097).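 Also: probe is a biotinylated anti-EGFR antibody binding compounds printed on slides; score combines fluorescence near 667 nm and signal to noise of each spot.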 Conditions: higher = more signal.
Experiment [11] deals with Plasmodium falciparum Sir2 (PF13_0152, Sir2A). Description: pfSir2 binders on small-molecule microarrays, primary screen, biochemical, small-molecule microarray, 635 nm fluorescence (AID 1098).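 Also: score merges spot fluorescence intensity with its signal-to-noise ratio.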 To be noted: small-molecule microarray binding, fluorescence 635 nm; higher = more signal.
Experiment [12] in a line: small-molecule microarray binders of probe aDKK1, primary screen, biochemical, biotinylated probe, 635/667 nm fluorescence (AID 1099).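 Also: score merges 667nm spot fluorescence with signal to noise across triplicate slides; reference of the scale not given here.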 Conditions: higher = more signal.
Experiment [13] in a line: small-molecule microarray binders of probe aCHRDL2, primary screen, biochemical, biotinylated probe, 635/667 nm fluorescence (AID 1100). Conditions: higher = more signal.
A short description of experiment [14]: splicing luciferase reporter signal modulators, primary screen, spliceosome inhibition project, cell-based, HEK293, splice +/- reporter (AID 1101).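 Also: HEK293 cells carrying a splicing-competent luciferase reporter gene; test concentration not given here.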 To be noted: luminescence, 24 h, higher = more signal, called active from +8 up or from −8 down. For orientation: Reporter assays use an easily measured gene product as a stand-in for the process of interest.
The target of experiment [15] is Fibroblast growth factor 10 (Homo sapiens) (UniProt O15520). Put plainly: FGF10 binders on small-molecule microarrays, primary screen, biochemical, small-molecule microarray, 635 nm fluorescence (AID 1102). Conditions: FGF10 binding, fluorescence 635 nm, higher = more signal.
Fibroblast growth factor 10 (Homo sapiens), sequence (O15520 whole entry, looked up): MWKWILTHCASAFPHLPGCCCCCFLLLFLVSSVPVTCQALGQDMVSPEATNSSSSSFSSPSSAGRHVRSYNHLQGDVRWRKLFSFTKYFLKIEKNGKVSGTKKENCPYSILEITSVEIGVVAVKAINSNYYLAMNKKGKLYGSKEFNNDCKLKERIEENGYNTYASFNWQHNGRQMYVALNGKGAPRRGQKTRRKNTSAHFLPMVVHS
For experiment [16], the system named is glycogen synthase kinase-3 (GSK3A per assay name; protocol says GSK3B). Put plainly: GSK3 binders on small-molecule microarrays, primary screen, biochemical, small-molecule microarray, 635 nm fluorescence, GSK3A (AID 1103). Also: the record names both GSK3A and GSK3B. To be noted: small-molecule microarray binding, fluorescence 635 nm; higher = more signal.
The target in experiment [17] is Epidermal growth factor receptor (Homo sapiens) (UniProt P00533). Put plainly: EGFR binders on small-molecule microarrays, primary screen, biochemical, small-molecule microarray, 635 nm fluorescence (AID 1104).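 Also: score merges 667 nm emission intensity with spot signal to noise over triplicate slides.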 Conditions: EGFR binding, higher = more signal.
Epidermal growth factor receptor (Homo sapiens), sequence (P00533 whole entry, looked up): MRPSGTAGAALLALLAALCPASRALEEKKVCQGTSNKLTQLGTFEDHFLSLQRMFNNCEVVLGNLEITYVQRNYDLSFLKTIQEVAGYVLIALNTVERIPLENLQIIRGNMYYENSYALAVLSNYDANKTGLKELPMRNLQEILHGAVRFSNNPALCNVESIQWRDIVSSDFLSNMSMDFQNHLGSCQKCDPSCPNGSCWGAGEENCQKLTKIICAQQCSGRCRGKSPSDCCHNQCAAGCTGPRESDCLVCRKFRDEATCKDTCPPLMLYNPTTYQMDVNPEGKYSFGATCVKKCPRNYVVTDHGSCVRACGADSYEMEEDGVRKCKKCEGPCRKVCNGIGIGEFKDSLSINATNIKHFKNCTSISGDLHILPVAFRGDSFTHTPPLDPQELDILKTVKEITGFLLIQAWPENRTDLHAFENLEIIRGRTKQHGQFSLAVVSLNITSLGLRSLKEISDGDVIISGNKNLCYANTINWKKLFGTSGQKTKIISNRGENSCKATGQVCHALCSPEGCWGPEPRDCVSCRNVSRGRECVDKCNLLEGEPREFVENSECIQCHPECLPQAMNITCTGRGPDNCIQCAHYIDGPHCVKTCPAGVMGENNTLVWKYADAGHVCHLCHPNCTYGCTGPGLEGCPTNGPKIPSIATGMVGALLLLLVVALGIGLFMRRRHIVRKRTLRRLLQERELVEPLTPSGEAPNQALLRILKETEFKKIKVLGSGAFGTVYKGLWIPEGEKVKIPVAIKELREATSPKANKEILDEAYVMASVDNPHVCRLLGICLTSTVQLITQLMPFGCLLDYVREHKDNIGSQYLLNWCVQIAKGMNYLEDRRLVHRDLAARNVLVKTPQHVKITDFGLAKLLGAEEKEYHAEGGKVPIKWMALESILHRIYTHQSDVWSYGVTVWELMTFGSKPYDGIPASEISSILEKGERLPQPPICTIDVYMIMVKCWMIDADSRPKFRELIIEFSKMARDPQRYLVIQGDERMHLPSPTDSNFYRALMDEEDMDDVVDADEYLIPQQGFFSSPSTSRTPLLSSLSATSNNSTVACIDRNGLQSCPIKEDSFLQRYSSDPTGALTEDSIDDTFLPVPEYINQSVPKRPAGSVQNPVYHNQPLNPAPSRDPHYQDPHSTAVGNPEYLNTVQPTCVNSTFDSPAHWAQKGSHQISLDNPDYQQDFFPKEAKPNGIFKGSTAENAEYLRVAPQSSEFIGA
In experiment [18] the target is Follistatin-related protein 3 (Homo sapiens) (UniProt O95633). Put plainly: FSTL3 binders on small-molecule microarrays, primary screen, biochemical, small-molecule microarray, 635 nm fluorescence (AID 1105).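 Also: score merges emission near 667 nm and signal to noise per printed spot across three slides.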 To be noted: FSTL3 binding, higher = more signal.
Follistatin-related protein 3 (Homo sapiens), sequence (O95633 whole entry, looked up): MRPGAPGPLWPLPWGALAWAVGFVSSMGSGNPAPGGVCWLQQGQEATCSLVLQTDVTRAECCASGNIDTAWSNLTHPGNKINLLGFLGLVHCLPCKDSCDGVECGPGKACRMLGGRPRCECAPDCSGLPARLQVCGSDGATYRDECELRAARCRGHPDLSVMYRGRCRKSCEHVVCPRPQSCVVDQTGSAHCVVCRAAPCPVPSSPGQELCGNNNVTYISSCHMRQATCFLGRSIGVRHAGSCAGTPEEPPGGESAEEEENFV
In experiment [19] the target is Dickkopf-related protein 1 (Homo sapiens) (UniProt O94907). Description: DKK1 binders on small-molecule microarrays, primary screen, biochemical, small-molecule microarray, 635 nm fluorescence scan (AID 1106).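 Also: score merges emission near 667 nm with signal to noise over three replicate slides.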 Conditions: DKK1 binding, higher = more signal.
Dickkopf-related protein 1 (Homo sapiens), sequence (O94907 whole entry, looked up): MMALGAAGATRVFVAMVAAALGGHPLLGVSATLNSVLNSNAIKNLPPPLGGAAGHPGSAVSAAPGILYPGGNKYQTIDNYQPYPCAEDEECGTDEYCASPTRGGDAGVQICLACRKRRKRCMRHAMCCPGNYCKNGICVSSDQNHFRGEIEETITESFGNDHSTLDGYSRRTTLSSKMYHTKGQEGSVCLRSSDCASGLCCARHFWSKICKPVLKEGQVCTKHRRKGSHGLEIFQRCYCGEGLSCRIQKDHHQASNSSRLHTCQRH
Experiment [20] deals with Inhibin beta A chain (activin A). Put plainly: INHBA (activin A) binders on microarrays, primary screen, biochemical, small-molecule microarray, 635 nm fluorescence scan (AID 1107).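 Also: mouse activin A protein probed at 4.33 µg/mL on printed slides; score merges bound-protein fluorescence near 667 nm with spot signal-to-noise.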 To be noted: small-molecule microarray binding, higher = more signal.

The source made the active and inactive calls.

For `CC(C)(C)OC(=O)CC[C@]1(C(=O)NCCN2CCOCC2)N=C(c2ccc(OCCCO)cc2)O[C@H]1c1ccccc1CN=[N+]=[N-]`, the composite z-score is 0.82 in [1]; 3.06 in experiment [5]; -0.0384 in experiment [7]; -0.541 in experiment [8]; 0.343 in [9]; 0.0074 in experiment [10]. Also, the composite z-score is 0.639 in experiment [11]; 0.626 in experiment [12]; 0.777 in experiment [13]; -0.0042 in experiment [15]; 0.813 in experiment [16]; -0.243 in experiment [17]. In addition, the composite z-score in experiment [18] is -0.49; in experiment [19], -0.663; in experiment [20], 0.82. The z-score in [2] was -1.29 (inactive); in [3], -0.981 (inactive); in [4], -1.35 (inactive); in experiment [6] it was 1.71 (inactive); in [14], -1.59 (inactive).
Take `COC(=O)C[C@H]1O[C@]2(C(=O)N(Cc3ccccc3)c3ccc(I)cc32)[C@@H](C)[C@@H]1[Si](C)(C)c1ccc(OC)cc1`: the composite z-score in [1] is -0.949; in experiment [5], -0.484; in experiment [7] it was -0.0561; in [8] it was -0.598; in experiment [9], -0.625; in experiment [10], -0.101. Besides, the composite z-score was -0.237 in [11]; 0.19 in experiment [12]; 0.533 in experiment [13]; 0.0095 in experiment [15]; -1.19 in experiment [16]; -0.398 in experiment [17]. Moreover, the composite z-score in experiment [18] is -0.192; in [19] it was -0.524; in experiment [20], 0.413. Also, the z-score in experiment [2] was 0.595 (inactive); in experiment [3] it was 0.676 (inactive); in experiment [4], 1.58 (inactive); in experiment [6], -0.556 (inactive); in experiment [14] it was -0.853 (inactive).
In the case of `O=C1O[C@@H](c2ccccc2)[C@@H](c2ccccc2)N2[C@@H](c3ccc(O)cc3)[C@]3(C(=O)Nc4ccccc43)[C@@H](C(=O)N3CCN(c4ncccn4)CC3)[C@H]12`, the composite z-score in experiment [1] is 1.29; in experiment [5], 2.71; in [7], -0.12; in experiment [8], -0.534; in experiment [9], 0.079; in [10], -0.179. Further, the composite z-score was 1.13 in experiment [11]; 0.413 in experiment [12]; 0.535 in experiment [13]; -0.0898 in experiment [15]; 0.202 in experiment [16]; -0.366 in experiment [17]. Also, the figures for the composite z-score in [18], in [19] and in experiment [20] were 0.0146, -0.21 and -0.437, respectively. The z-score was 0.2 (inactive) in [2]; -1.95 (inactive) in experiment [3]; 1.98 (inactive) in experiment [4]; 3.16 (inactive) in experiment [6]; -0.547 (inactive) in [14].
`C=CCC(OC(C)=O)[C@@H]1[C@@H](N(Cc2cc3ccccc3o2)C(=O)Cc2ccc(F)cc2)c2cc(OCCCO)ccc2N1C(=O)c1ccc(-c2ccccc2)cc1` (stereo not given in full): the composite z-score in [1] is -1.44; in experiment [5], 0.292; in experiment [7] it was -0.0598; in [8], -0.737; in experiment [9] it was -1.02; in experiment [10], -0.178. Also, the composite z-score in experiment [11] was -0.271; in experiment [12], -0.168; in experiment [13], 0.512; in experiment [15], -0.251; in [16], -0.708; in experiment [17], -0.162. Also, the composite z-score was -0.346 in experiment [18], 0.0578 in [19] and 1.18 in [20]. Besides, the z-score in experiment [2] was -0.277 (inactive); in [3] it was -0.801 (inactive); in experiment [4], -0.76 (inactive); in experiment [6], 1.64 (inactive); in [14] it was -1.05 (inactive).
As to `COCCOC(=O)N1C(=O)[C@@]2(c3cc(C#CC4=CCCCC4)ccc31)[C@H](c1ccc(O)cc1)N1[C@H](c3ccccc3)[C@H](c3ccccc3)OC(=O)[C@H]1[C@@H]2C(=O)N1CCCCCCC1`, the composite z-score in [1] was 1.57; in experiment [5], 2.11; in experiment [7], 0.367; in [8], 1.42; in [9] it was 1.13; in experiment [10] it was 0.0143. Also, the composite z-score came out at 0.84 in [11]; 0.854 in experiment [12]; 0.842 in [13]; 0.603 in experiment [15]; 1.3 in experiment [16]; 0.405 in [17]. The composite z-score in experiment [18] turned out to be 1.24; in experiment [19] it was 0.948; in experiment [20] it was 1.6. The z-score in [2] was 0.2 (inactive); in [3], -1.06 (inactive); in experiment [4], 0.776 (inactive); in experiment [6] it was 2.01 (inactive); in experiment [14] it was -0.476 (inactive).
